Values without a mark were called inactive. Inconclusive results are not listed. Activity calls are given as the source filed them. Unless noted, the call rests on the fitted dose curve; in most records, active means well fitted curve in either direction with a large enough effect (not every such curve was filed as active); inconclusive means small, poorly fitted or top-dose-only effect, or another doubt; inactive means flat fitted curve, though single readings scatter.

Experiment [1] concerns the target Lysosomal acid glucosylceramidase (Homo sapiens) (UniProt P04062). As to the kind of experiment: Glucocerebrosidase-p2 (AID 348; in the data active means potency below about 10 µM; further: potency means the concentration at half of the fitted maximal effect). The conditions noted are these: purified GBA, blue fluorogenic substrate, 40 min. In outline:
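Normal human glucocerebrosidase (0.2 nM) with blue fluorogenic substrate (80 uM final) in citrate/phosphate pH 5.9 with 10mM sodium taurocholate, 0.01% tween-20; 40 min RT, NaOH/glycine stop; fluorescence Ex 365/Em 440; AC50 from a titration from 0.6 nM upwards.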

Experiment [2] in a line: AP1 Signaling Pathway (AID 357).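 Further: ME-180 reporter cells stimulated with EGF at its EC50 level; on the % scale 0 is the no-effect control and ±100 the full control effect.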 The conditions noted are these: ME-180 AP-1-bla reporter, EGF-induced, beta-lactamase ratio, 5 h; at 7.69 µM (top of the series) unless noted. In outline: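 Titration-series screen for positive or negative modulators of EC50 EGF-induced signaling in ME-180 cells carrying an AP-1-driven beta-lactamase reporter. After 5 hours at 37 degrees Celsius, CCF4 460nm/530nm emission ratio gave %Activity; AC50 values derived.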

Experiment [3] has as its target Cytochrome P450 1A2 (Homo sapiens) (UniProt P05177). Put plainly: p450-cyp1a2 (AID 410; calls by dose curve; further: potency means the concentration at half of the fitted maximal effect;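 on activity change, negative = inhibition: -100% = full effect of reference inhibitor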). The conditions noted are these: recombinant CYP1A2, luciferin-ME demethylation, luminescence; series mostly up to 57 µM. In outline: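 Read-out is luminescence from luciferin produced by CYP1A2 demethylation of Luciferin-ME (100uM, at Km). Detection reagent stopped the 60 min NADPH-dependent reaction; signals were normalized to 57 uM furafylline.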

A short description of experiment [4]: NFAT Signaling Pathway (AID 444).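 Further: carbachol stimulus at about its EC50 of 1 µM final; on the % scale 0 is the no-effect control and ±100 the full control effect.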 The note with it: Jurkat NFAT-bla M1, carbachol, beta-lactamase ratio, 5 h; at 7.69 µM (top of the series) unless noted. In outline:
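Read-out: CCF4 FRET ratio (460 nm/530 nm) after 1 h RT dye loading, used for %activity and AC50 from titration series. Cells: Jurkat NFAT-β-lactamase/M1 line, treated with compound plus 1 uM carbachol for 5 h, 37 °C.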

Experiment [5] in a line: Stat Signaling Pathway (AID 446).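 Further: ME-180 cervical cancer cells given 40 pM IL-6 alongside compound; SIE-controlled beta-lactamase reporter measured as 460/530 nm FRET emission ratio; on the % scale 0 is the no-effect control and ±100 the full control effect.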 The note with it: ME-180 (cervical carcinoma) SIE beta-lactamase reporter, IL-6 stimulated, 5 h; at 7.69 µM (top of the series) unless noted. In outline: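 Overnight-plated ME-180 cells bearing a STAT Inducible Element beta-lactamase reporter; 5 h co-exposure to compound and 40 pM IL-6; values normalized to 300 pM IL-6 and 125 nM JAK inhibitor controls.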
For experiment [6], the target named is Glucocorticoid receptor (Homo sapiens) (UniProt P04150). As to the kind of experiment: GR-GFP Redistribution (AID 450;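 active means compounds whose dose series gives a full or clear partial fitted curve of increased nuclear translocation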; further: potency means the concentration at half of the fitted maximal effect). The note with it: U2OS GR-GFP nuclear translocation, laser cytometry, 2 h.
For experiment [7] the target is unchanged. Put plainly: GR-EFC Redistribution (AID 451; calls by dose curve; further: potency means the concentration at half of the fitted maximal effect). The note with it: CHO-K1 GR-EFC translocation, beta-gal luminescence, 2 h. In outline: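 Translocation of GR-ED fusion to nuclear EA restores b-gal, read by luminescence after 1 h room-temperature detection. Engineered CHO-K1 biosensor cells, 1,000/well, exposed 2 h at 37 C to titrations up to 46 uM final.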

Experiment [8] deals with Mitogen-activated protein kinase 10 (Mus musculus) (UniProt Q61831). Put plainly: JNK3 AlphaScreen Assay (AID 530).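 Further: kinase came from lysate of stimulated human HepG2 cells; signal reports phosphorylation of biotinylated GST-cJun 1-79 at Ser73 with 10 µM ATP; on the % scale 0 is the no-effect control and ±100 the full control effect.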 The conditions noted are these: JNK3 lysate, c-Jun phosphorylation; series mostly up to 57.1 µM. In outline:
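Kinase buffer: 20 mM Tris-HCl pH 7.6, 10 mM MgCl2, 1 mM DTT, 0.1 mM Na3VO4, 0.01% Tween-20; ATP 10 uM. Substrate biotin-GST-cJun(1-79), enzyme from activated HepG2 lysates. Detection by Ser73 phospho-antibody AlphaScreen.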
A general note: In Alpha technology, singlet oxygen from a donor bead excites a nearby acceptor bead.

In experiment [9] the target is Cytochrome P450 3A4 (Homo sapiens) (UniProt P08684). Put plainly: qHTS Assay for Inhibitors and Substrates of Cytochrome P450 3A4 (AID 884; active means well fitted curve in the direction sought with a large enough effect; an effect the other way counts as inactive or inconclusive; further: potency means the concentration at half of the fitted maximal effect; nearly all actives have a fitted effect of over 50% in size). The conditions noted are these: recombinant CYP3A4, Luciferin-PPXE luminescence; series mostly up to 57.1 µM. In outline: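 Luminescent readout of luciferin produced by CYP3A4 (20 nM) dealkylation of Luciferin-PPXE, 25 uM (its KM). NADPH-driven reaction ran 60 min at RT after 10 min compound preincubation; data scaled to 57 uM ketoconazole as 100% inhibition.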

The target is the same in experiment [10]. As to the kind of experiment: qHTS Assay for Activators of Cytochrome P450 3A4 (AID 885; active means well fitted curve in the direction sought with a large enough effect; an effect the other way counts as inactive or inconclusive; further: nearly all actives have a fitted effect of over 65% in size). The conditions noted are these: recombinant CYP3A4, Luciferin-PPXE luminescence, 60 min; series mostly up to 57.1 µM. In outline: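 Using 20nM recombinant human CYP3A4 in potassium phosphate (200mM), substrate Luciferin-PPXE at 25uM, luminescent luciferin detection followed a 60-min RT NADPH reaction; data scaled to 57 uM ketoconazole.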
(Quantitative high-throughput screening tests each substance at several concentrations.)

Experiment [11] is described as follows: Primary qHTS for small molecule stabilizers of the endoplasmic reticulum resident proteome: Secreted ER Calcium Modulated Protein (SERCaMP) assay (AID 1508630; active means well fitted curve in the direction sought with a large enough effect; an effect the other way counts as inactive or inconclusive; further: on the % scale 0 is the no-effect control and ±100 the full control effect). The note with it: SH-SY5Y GLuc-SERCaMP (Gaussia luciferase released on ER calcium loss) secretion, thapsigargin, luminescence; series mostly up to 38.4 µM. In outline: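 The SH-SY5Y reporter protocol was run at 3 concentrations up to 38.3 uM (primary) or 11 concentrations (follow-up): 16 h compound, 100 nM thapsigargin for 4 h, then extracellular luciferase luminescence.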

In experiment [12] the target is 3',5'-cyclic-AMP phosphodiesterase 4B (Homo sapiens) (UniProt Q07343). Put plainly: qHTS Assay for Inhibitors of PDE-IV (AID 607; active means well fitted activation curve with a large enough effect in the main read-out, with a control signal flat, not every such curve was filed as active; further: % of control where 0% means no effect). The note with it: HEK293 ACTOne CNG channel cells, membrane potential fluorescence; series mostly up to 22.9 µM. In outline:
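Live HEK293 cells with a modified cyclic nucleotide-gated (CNG) channel report intracellular cAMP via membrane-potential dye fluorescence (ex 535/em 590 nm). Endogenous PDE-IV was targeted. Compounds were tested at up to 22.9 uM final; RO 20-1724 100 uM served as control.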

The target of experiment [13] is Cytochrome P450 2C9 (Homo sapiens) (UniProt P11712). Put plainly: qHTS Assay for Inhibitors and Substrates of Cytochrome P450 2C9 (AID 883; active means well fitted curve in the direction sought with a large enough effect; an effect the other way counts as inactive or inconclusive; further: potency means the concentration at half of the fitted maximal effect; nearly all actives have a fitted effect of over 60% in size). The conditions noted are these: recombinant CYP2C9, luciferin-H luminescence, 60 min; series mostly up to 57.1 µM. In outline:
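Luminescent read-out of deoxyluciferin hydroxylation, normalized to 57uM sulphaphenazole (AC100). Reaction: 10nM enzyme, 100uM Luciferin-H (equal to KM), 25mM KPO4, 10 min compound preincubation, then 60 min with NADPH regeneration, both at 37C.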

Sequence of Lysosomal acid glucosylceramidase (Homo sapiens) (P04062 whole entry, looked up): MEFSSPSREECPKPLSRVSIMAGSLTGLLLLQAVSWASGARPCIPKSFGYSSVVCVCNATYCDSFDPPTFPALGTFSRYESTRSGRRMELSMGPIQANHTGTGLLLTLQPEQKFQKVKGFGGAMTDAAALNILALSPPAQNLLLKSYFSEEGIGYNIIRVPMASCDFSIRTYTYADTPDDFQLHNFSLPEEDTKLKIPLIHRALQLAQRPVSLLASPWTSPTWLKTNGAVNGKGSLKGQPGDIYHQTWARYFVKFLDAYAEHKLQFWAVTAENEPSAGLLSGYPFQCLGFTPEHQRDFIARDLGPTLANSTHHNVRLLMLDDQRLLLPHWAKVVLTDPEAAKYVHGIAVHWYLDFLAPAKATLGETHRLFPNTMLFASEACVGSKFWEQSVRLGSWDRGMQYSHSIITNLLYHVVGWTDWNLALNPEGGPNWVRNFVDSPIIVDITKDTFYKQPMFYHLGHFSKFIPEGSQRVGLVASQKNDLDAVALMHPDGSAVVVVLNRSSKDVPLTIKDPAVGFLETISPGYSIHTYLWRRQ
Sequence of Cytochrome P450 3A4 (Homo sapiens) (P08684 whole entry, looked up): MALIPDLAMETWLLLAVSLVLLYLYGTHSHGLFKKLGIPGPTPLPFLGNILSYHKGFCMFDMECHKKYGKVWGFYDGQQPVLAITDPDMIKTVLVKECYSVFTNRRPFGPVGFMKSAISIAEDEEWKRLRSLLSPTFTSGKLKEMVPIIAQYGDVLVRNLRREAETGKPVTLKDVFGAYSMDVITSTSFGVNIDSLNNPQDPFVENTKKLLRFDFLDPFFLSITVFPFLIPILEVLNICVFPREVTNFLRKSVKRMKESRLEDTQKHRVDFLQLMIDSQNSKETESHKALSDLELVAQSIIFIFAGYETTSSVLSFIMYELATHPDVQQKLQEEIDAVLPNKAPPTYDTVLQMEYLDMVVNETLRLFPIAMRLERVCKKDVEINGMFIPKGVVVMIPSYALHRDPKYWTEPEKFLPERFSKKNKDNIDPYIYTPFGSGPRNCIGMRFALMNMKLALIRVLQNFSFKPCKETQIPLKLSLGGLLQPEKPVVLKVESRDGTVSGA
Sequence of Glucocorticoid receptor (Homo sapiens) (P04150 whole entry, looked up, the tested form may be a part): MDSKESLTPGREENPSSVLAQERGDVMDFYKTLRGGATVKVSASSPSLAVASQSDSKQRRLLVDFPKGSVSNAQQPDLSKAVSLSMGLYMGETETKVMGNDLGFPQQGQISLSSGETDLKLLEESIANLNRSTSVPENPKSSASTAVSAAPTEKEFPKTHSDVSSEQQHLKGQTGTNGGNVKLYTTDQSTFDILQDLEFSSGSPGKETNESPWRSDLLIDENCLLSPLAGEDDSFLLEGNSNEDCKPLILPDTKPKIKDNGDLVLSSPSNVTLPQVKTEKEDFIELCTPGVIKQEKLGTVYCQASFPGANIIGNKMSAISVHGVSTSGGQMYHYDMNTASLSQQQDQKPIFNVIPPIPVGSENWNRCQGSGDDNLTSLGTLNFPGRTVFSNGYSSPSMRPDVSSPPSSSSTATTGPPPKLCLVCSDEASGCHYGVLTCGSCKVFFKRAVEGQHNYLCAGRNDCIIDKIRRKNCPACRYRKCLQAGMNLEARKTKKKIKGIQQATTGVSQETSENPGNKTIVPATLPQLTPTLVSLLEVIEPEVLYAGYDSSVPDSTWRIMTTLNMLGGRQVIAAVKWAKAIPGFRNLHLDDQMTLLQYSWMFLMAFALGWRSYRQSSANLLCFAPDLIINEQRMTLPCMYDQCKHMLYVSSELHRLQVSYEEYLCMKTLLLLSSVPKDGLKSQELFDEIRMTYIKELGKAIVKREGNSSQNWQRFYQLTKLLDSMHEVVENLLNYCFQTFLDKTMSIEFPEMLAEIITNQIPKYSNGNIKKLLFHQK
Sequence of Cytochrome P450 1A2 (Homo sapiens) (P05177 whole entry, looked up): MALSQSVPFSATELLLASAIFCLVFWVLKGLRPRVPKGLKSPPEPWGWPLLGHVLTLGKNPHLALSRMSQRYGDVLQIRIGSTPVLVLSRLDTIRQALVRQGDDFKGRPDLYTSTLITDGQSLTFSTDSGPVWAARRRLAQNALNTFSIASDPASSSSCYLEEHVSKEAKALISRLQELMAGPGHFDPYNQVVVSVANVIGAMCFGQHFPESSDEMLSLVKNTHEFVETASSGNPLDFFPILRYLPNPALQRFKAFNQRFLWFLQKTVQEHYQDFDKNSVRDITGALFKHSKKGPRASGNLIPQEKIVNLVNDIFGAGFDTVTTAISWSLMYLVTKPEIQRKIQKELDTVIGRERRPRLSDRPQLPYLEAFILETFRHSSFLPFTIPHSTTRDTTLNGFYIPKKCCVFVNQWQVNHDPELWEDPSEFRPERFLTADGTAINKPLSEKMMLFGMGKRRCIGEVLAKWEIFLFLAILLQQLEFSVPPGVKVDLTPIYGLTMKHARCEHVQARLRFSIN
Sequence of 3',5'-cyclic-AMP phosphodiesterase 4B (Homo sapiens) (Q07343 whole entry, looked up): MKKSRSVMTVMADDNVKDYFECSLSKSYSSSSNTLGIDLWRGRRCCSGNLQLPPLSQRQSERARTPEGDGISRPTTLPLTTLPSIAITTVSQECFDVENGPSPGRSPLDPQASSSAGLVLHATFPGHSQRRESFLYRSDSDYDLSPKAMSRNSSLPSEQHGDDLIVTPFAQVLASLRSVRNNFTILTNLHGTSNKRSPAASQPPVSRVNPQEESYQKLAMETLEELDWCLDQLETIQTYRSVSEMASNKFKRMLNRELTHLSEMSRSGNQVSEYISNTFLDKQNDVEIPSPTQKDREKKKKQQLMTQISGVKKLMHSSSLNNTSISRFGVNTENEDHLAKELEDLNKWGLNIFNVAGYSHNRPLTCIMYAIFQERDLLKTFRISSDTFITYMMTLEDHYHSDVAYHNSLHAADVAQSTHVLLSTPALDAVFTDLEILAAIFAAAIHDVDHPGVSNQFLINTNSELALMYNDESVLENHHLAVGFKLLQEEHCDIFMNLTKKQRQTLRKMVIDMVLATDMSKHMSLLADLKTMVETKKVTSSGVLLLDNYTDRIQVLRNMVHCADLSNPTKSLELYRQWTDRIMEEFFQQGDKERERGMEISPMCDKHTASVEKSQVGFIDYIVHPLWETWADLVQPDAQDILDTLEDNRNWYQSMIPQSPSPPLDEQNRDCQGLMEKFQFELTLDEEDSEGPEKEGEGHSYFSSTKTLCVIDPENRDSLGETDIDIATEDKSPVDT
Sequence of Cytochrome P450 2C9 (Homo sapiens) (P11712 whole entry, looked up): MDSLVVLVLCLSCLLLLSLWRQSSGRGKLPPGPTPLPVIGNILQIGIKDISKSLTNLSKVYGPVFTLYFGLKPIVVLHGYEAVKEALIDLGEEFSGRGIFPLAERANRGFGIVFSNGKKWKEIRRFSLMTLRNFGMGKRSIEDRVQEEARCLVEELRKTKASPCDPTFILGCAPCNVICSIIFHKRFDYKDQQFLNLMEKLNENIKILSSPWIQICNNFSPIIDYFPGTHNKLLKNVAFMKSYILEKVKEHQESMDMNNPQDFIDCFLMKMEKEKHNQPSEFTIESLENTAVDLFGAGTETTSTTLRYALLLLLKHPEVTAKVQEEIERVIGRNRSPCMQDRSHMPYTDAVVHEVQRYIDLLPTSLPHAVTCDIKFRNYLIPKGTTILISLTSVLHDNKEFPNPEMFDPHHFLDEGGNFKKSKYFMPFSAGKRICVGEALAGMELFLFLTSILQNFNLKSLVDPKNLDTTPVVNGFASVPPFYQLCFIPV

`COCCn1c(=O)c(-c2cn(C)c3ccccc23)nc2cncnc21`: the Potency in experiment [1] is > 11.4 µM; in experiment [3], 0.398 µM (active); in experiment [6], > 9.22 µM; in experiment [7], > 46 µM; in [9] it was 3.16 µM (active). The activity change, negative = inhibition was 1.74% in [2] and -1.67% in experiment [4]. Moreover, the activity, negative = inhibition in experiment [5] is -9.49%. The Potency entry in [8] and in [10] was “inactive” throughout. Besides, the outcome in experiment [11] was inactive.
For the compound `O=c1cnc2cnc(OCc3ccccc3)nc2n1Cc1ccc(F)cc1`, the Potency was > 11.4 µM in experiment [1]; 12.6 µM (active) in [3]; > 9.22 µM in experiment [6]; > 46 µM in [7]; 5.01 µM (active) in experiment [9]. The activity change, negative = inhibition in [2] was -29.4%; in experiment [4], -14.6%. In addition, in experiment [5], the activity, negative = inhibition was -21.4%. The Potency entry in experiment [8] and in experiment [10] was “inactive” each time. Moreover, the outcome in experiment [11] was inactive.
As for `COCCn1c(=O)c(-c2ccc(Cl)cc2)nc2cncnc21`, the Potency is > 11.4 µM in experiment [1], 0.2 µM (active) in experiment [3], > 9.22 µM in [6] and > 46 µM in [7]. Besides, the activity change, negative = inhibition is -10.8% in experiment [2] and 9.96% in experiment [4]. The activity, negative = inhibition in [5] was 1.43%. Besides, the Potency entry in [8], in [12] and in experiment [10] was “inactive” each time. For the same compound, the outcome in experiment [11] was inactive.
In the case of `COCCn1c(=O)c(-c2ccc(Cl)cc2)nc2cnc(Oc3ccccc3)nc21`, the Potency in experiment [1] is > 11.4 µM; in experiment [3], 0.794 µM (active); in experiment [6] it was > 9.22 µM; in experiment [7], > 46 µM; in experiment [13] it was 7.94 µM (active). Moreover, the results for the activity change, negative = inhibition in [2] and in experiment [4] were -8.55% and 17.4%, respectively. Further, the activity, negative = inhibition in experiment [5] was -10%. Moreover, the Potency result in experiment [8], in experiment [12] and in experiment [10] was “inactive” throughout. In addition, the outcome in experiment [11] was inactive.
With `Cn1c(=O)c(-c2ccc(F)cc2)nc2cncnc21`, the Potency in [1] is > 11.4 µM; in experiment [3] it was 0.158 µM (active); in experiment [6] it was > 9.22 µM; in experiment [7] it was > 46 µM. The activity change, negative = inhibition was -16.1% in [2] and -1.33% in experiment [4]. Further, in experiment [5], the activity, negative = inhibition was -0.562%. Besides, the Potency entry in experiment [8], in experiment [12] and in experiment [10] was “inactive” each time. Moreover, the outcome in experiment [11] was inactive.
As to `COc1cccc(Nc2ncc3nc(CCc4ccccc4)c(=O)n(CCC#N)c3n2)c1`, the results for the Potency in experiment [1], in [6] and in [7] were > 11.4 µM, > 9.22 µM and > 46 µM, respectively. In addition, the activity change, negative = inhibition in experiment [2] is -11.6%; in experiment [4], -14.1%. Further, the Potency entry in experiment [3], in [8] and in experiment [10] was “inactive” each time. The activity, negative = inhibition in experiment [5] is -2.69%. Further, in [11], the outcome was inactive.

Values taken from PubChem BioAssay (NCATS).
